This passage reports viability increase results from PubChem BioAssay AID799 (SRMLSC, 2007).

The campaign covered roughly 140,000 compounds. About 840 (0.6%) were called active. The sample holds actives, similar compounds and a random draw of the others, so the mix is not that of the screen.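 The calls were made as follows: active = viability gain under doxorubicin at or above a set limit, the compound median plus 3 SD (cut at about 4.7% in these data); inactive = the rest.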

The assay is described as follows: protection of MRP-1-high cells against doxorubicin toxicity – H69AR cells, CellTiter-Glo, MRP-1 activator project, primary screen (AID 799).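 Also: MRP-1 overexpressing cells given doxorubicin 25 µM after compound pretreatment; 18-22 h compound pretreatment then 72 h with doxorubicin before readout; 0% = doxorubicin-only wells and 100% = vehicle-treated cells without doxorubicin.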 As to conditions: viability rescue, at 10 µM, hits give high values. On the technique in general: In ATP-based viability assays light output follows the ATP content of the culture.
Consider `COc1ccc(N2CCN(Cc3cc(=O)oc4ccc5ccccc5c34)CC2)cc1`, for which the viability increase is -1.38% (inactive).

Turning to `CSCC[C@H](NC(=O)OC(C)(C)C)C(=O)N/N=C/c1cc2ccc(C)cc2nc1Cl`, the viability increase is -3.12% (inactive).

On to `CCc1nnc(NC(=O)CCC(=O)O)s1`, for which the viability increase is 0.72% (inactive).

`CN(C(=O)c1c(Cl)cnn1C)C12CC3CC(CC(C3)C1)C2`: the viability increase was -1.48% (inactive).

On to `Cc1ccc(CSCC(N)C(=O)O)cc1` (stereo unspecified), for which the viability increase was 1.44% (inactive).

For the molecule `COc1cc(Cl)c(C)cc1NC(=O)COC(=O)c1cc(SC)ccc1Cl`, the viability increase is -0.15% (inactive).

For `CN(C)S(=O)(=O)c1ccc(N2CCCC2=O)c([N+](=O)[O-])c1`, the viability increase is -1.68% (inactive).

For `Cc1nnc(-c2ccc(Oc3ccc(C)c(C)c3)c([N+](=O)[O-])c2)o1`, the viability increase is -1.23% (inactive).

On to `Cc1ccc(C2C3=C(Nc4[nH]n(-c5ccccc5)c(=O)c42)c2ccccc2C3=O)cc1` (stereo unspecified), for which the viability increase is -0.43% (inactive).

As for `COc1cccc(/C=N/NC(=O)c2[nH]nc3c2CCc2ccccc2-3)c1O`, the viability increase is -0.29% (inactive).

Turning to `COc1ccc(/C=C/C(=O)Nc2c(C)nn(C)c2C)cc1COc1ccc(Br)cc1`, the viability increase is 7.14% (active).

`CSCCC1NC2(C(=O)Nc3ccc(Cl)cc32)[C@@H]2C(=O)N(C3CCCC3)C(=O)[C@H]12` (stereo partly specified): the viability increase was -3.72% (inactive).

As for `Cc1ccc(N2C(=O)C(Cc3ccccc3)NC2=S)cc1` (stereo unspecified), the viability increase is -0.7% (inactive).

Take `O=C(N/N=C\c1ccc(-c2ccc(Cl)c(Cl)c2)o1)C(=O)N1CCCC1`: the viability increase is 1.06% (inactive).

Turning to `O=S(=O)(NCCSc1ccccn1)c1ccc(Cl)cc1`, the viability increase was 0.85% (inactive).

For the molecule `O=C1NC(=Nc2ccc(Cl)cc2)SC1Cc1cccc(Cl)c1Cl` (stereo unspecified), the viability increase was 6.35% (active).

As for `CC1(C)CC(=O)C2=C(C1)N=C1SCCC(=O)N1C2c1ccc(C(F)(F)F)cc1` (stereo unspecified), the viability increase is 9.27% (active).

Regarding `COc1ccc(NC(=O)CC2COc3ccccc3O2)c(OC)c1` (stereo unspecified), the viability increase is 4.96% (active).

As for `O=C(Cn1nnc(-c2ccccc2)n1)N/N=C/c1ccc(-c2ccc(Cl)cc2)o1`, the viability increase was -1.7% (inactive).

In the case of `CCCCOc1ccc(C(=O)N/C(=C/C=C/c2ccccc2)C(=O)N2CCOCC2)cc1`, the viability increase was -4.14% (inactive).

For `CCCc1c(C)nc2c(Br)cccc2c1Cl`, the viability increase is 0.38% (inactive).

As to `CCc1nccn1S(=O)(=O)c1cccc([N+](=O)[O-])c1`, the viability increase was 1.01% (inactive).

Turning to `Cn1nccc1CNC(=O)c1ccnn1C`, the viability increase is 10.8% (active).

As for `Cc1ccc(C(=O)NC(C)c2ccccc2)cc1Br` (stereo unspecified), the viability increase was 2.53% (inactive).

With `Cc1[nH]c2ccccc2c1/C=N\NC(=O)Cn1nnc(-c2ccccc2)n1`, the viability increase is 3.22% (inactive).

In the case of `Cc1noc(C)c1C(=O)OCC(=O)/C=C1\N(C)c2ccccc2C1(C)C`, the viability increase is -1.22% (inactive).

Regarding `Cc1cccc(-n2ncc3c(N4CCc5ccccc54)ncnc32)c1`, the viability increase is -0.96% (inactive).

As to `Cc1nnnn1/C(=C\c1ccccc1)C(=O)OCC(=O)N1CC2(C)CC1CC(C)(C)C2` (stereo unspecified), the viability increase is -4.97% (inactive).

With `O=C(NCc1ccccc1Cl)C1CCC(CNc2c(N3CCCCC3)c(=O)c2=O)CC1` (stereo unspecified), the viability increase was -1.61% (inactive).

For `Cc1ccccc1N/C(SCc1ccc(Cl)cc1)=C(/C#N)C(N)=O`, the viability increase was -2.62% (inactive).

`Cc1cccc(NC(=O)CSc2nc3c(c(=O)[nH]2)CCCC3)c1C`: the viability increase was -0.17% (inactive).

As to `CCOP(=O)(OCC)C(Nc1cccc(C)c1)c1ccc(F)cc1` (stereo unspecified), the viability increase is 0.43% (inactive).

As for `CCc1nnc(NC(=O)C2CCCN2S(=O)(=O)c2ccccc2)s1` (stereo unspecified), the viability increase is 12.4% (active).

For `COc1ccc(NC(=O)CCN2CCCC2)c(OC)c1`, the viability increase was 1.66% (inactive).

Regarding `COCc1c(C(=O)N/N=C/C2CC=CCC2)nnn1-c1nonc1N` (stereo unspecified), the viability increase is -1.34% (inactive).

On to `CCC1(C)Cc2c(sc3[nH]c(=S)n(Cc4ccccc4)c(=O)c23)CO1` (stereo unspecified), for which the viability increase is -3.87% (inactive).

Consider `Cc1ccccc1-n1c(C)cc(/C=C2\NC(=O)NC2=O)c1C`, for which the viability increase was -4.81% (inactive).

Regarding `Cc1[nH]n(-c2ccccc2)c(=O)c1/C=N/NC(=O)c1ccoc1C`, the viability increase is -1.54% (inactive).

Turning to `CC(C)(C)NC(=O)c1cccc(NC(=O)Cc2ccc(Br)cc2)c1`, the viability increase was 5.31% (active).

`COc1ccc(-c2nn(-c3ccccc3)cc2C(=O)Nc2nccs2)cc1OC`: the viability increase is -4.27% (inactive).

As for `O=C(/C=C/c1ccccc1)Nc1nnc(SCC(=O)c2ccc3ccccc3c2)s1`, the viability increase is -5.32% (inactive).

For `COc1ccc(N2C(=O)C(CC(=O)Nc3ccc(F)cc3)N(CCc3cccs3)C2=O)cc1` (stereo unspecified), the viability increase is 5.39% (active).

For the molecule `O=C(CSc1nc2ccccc2[nH]1)N/N=C/C=C\c1ccccc1[N+](=O)[O-]`, the viability increase was -1.58% (inactive).

For `Cc1ccn(-c2cccc(-n3ccc(C)n3)n2)n1`, the viability increase was 1.12% (inactive).

As to `CS(=O)(=O)N(CC(=O)N1CCN(Cc2ccc3c(c2)OCO3)CC1)c1ccc2c(c1)OCO2`, the viability increase was -1.42% (inactive).

In the case of `COc1ccc2nc(Nc3nc4ccc(NC(C)=O)cc4s3)sc2c1`, the viability increase is -4.94% (inactive).

In the case of `C/C(=N/NS(=O)(=O)c1ccccc1)c1ccc(NC(=O)C(F)(F)F)cc1`, the viability increase is -0.61% (inactive).

Turning to `CCc1ccc(NC2Nc3cc(C)nn3S2)cc1` (stereo unspecified), the viability increase was 1.66% (inactive).

Take `CCCC(=O)Nc1cccc(NC(=S)NC(=O)C(C)Oc2ccc(Cl)cc2Cl)c1` (stereo unspecified): the viability increase is -2.06% (inactive).

On to `CN1/C(=C\C(=O)c2oc3ccccc3c2N)C(C)(C)c2ccccc21`, for which the viability increase was 5.19% (active).

On to `CCn1nc(C)c(NC(=O)/C=C/c2ccc(OC)c(COc3ccc(Br)cc3)c2)c1C`, for which the viability increase was 3.69% (inactive).

Regarding `CCOc1ccc(/C=N/OCC(=O)NCc2cccs2)cc1`, the viability increase was 0% (inactive).

For `Cc1ccc(NC(=S)NCc2ccccc2Cl)c(C)c1`, the viability increase is -3.43% (inactive).

Consider `CCOc1ccc(Br)cc1CSC(=N)N`, for which the viability increase is 0.81% (inactive).

In the case of `O=C(COc1ccc2oc3c(c2c1)CCCC3)Nc1ccccn1`, the viability increase was 5.27% (active).

As for `Cc1ccc(OCC(=O)OC(C)CN(C)Cc2ccccc2)cc1` (stereo unspecified), the viability increase was -1.74% (inactive).

With `O=c1cc(CN2CCN(S(=O)(=O)/C=C/c3ccccc3)CC2)c2ccc(O)cc2o1`, the viability increase was -2.59% (inactive).

With `N#CC1(NC(=O)COc2ccc3oc4ccccc4c3c2)CCCCC1`, the viability increase is 0% (inactive).

On to `Cc1ccc(OCc2nnc(SC3CCc4ccccc4C3=O)n2C)cc1` (stereo unspecified), for which the viability increase is 7.21% (active).

Take `Cc1c(Cl)cccc1NC(=O)CC1SC(=NCC2CCCO2)NC1=O` (stereo unspecified): the viability increase was 2.61% (inactive).

For `c1ccc2c(CSCc3nc4ccccc4[nH]3)cccc2c1`, the viability increase was -0.17% (inactive).
